Source: PubChem BioAssay (National Center for Advancing Translational Sciences (NCATS))
DT40 TDP1 CPT = DT40-hTDP1 cell growth loss with CPT. chicken DT40 Tdp1-/-;hTDP1 cells + 20 nM CPT, ATP luminescence, 48 h. Potency, µM (doses to about 46.2 µM), most hits filed as inhibitors. 420,000 tested, 12% active; further: nearly all actives have a fitted effect of over 55% in size
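Cell growth measured by CellTiter-Glo luminescence after a minimum 48 h, 37 C compound exposure with 20 nM CPT in Tdp1-knockout DT40 cells stably expressing hTDP1, seeded 400/well; qHTS titration format.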
TDP1 cell noCPT = qHTS for Inhibitors of human tyrosyl-DNA phosphodiesterase 1 (TDP1): qHTS in cells in absence of CPT. 420,000 tested, 15% active. DT40 Tdp1-/- hTDP1 cells, no CPT, ATP luminescence, 48 h. Potency, µM (top dose mostly 46.2 µM), actives largely listed as inhibitors. AID 686978, 2013; further: nearly all actives have a fitted effect of over 55% in size
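Growth of hTDP1-complemented DT40 Tdp1-knockout cells is measured by ATP luminescence after at least 48 hr compound exposure at 37 °C, with DMSO substituting for the 20 nM CPT used in the parallel screen.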
Gal4-VP16 FLuc = Gal4-VP16 reporter inhibition counter-screen. Drosophila S2 Gal4-VP16 UAS-luciferase, luminescence, 20 h. Potency, µM (highest dose often 53.6 µM), hits mostly inhibitors. 310,000 tested, 3.5% active. AID 2546;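 further: Gal4-VP16 expression switched on by copper sulfate through the metallothionein promoter; nearly all actives have a fitted effect of over 50% in size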
ELG1 DNA repair = blocks ELG1-dependent DNA repair in HEK293T cells | AID 504467 | HEK293T ELG1-luciferase reporter, luminescence, 16 h; DNA damage induced by 5-fluorouridine | Potency, µM (titrated, usually from 46.1 µM), usual class: inhibitors | 330,000 tested, 2.3% active; further: nearly all actives have a fitted effect of over 55% in size
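Cells (2,000 per well) received 5-fluorouridine plus test compound or DMSO and were incubated 16 hr at 37 °C, 5% CO2. Luciferase activity was read by luminescence 30 min after ONE-Glo addition; signal suppression marked inhibition of damage-induced ELG1 function.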
IL-1B inflam inh = inflammasome signaling inhibition, IL-1 beta readout. activity change, % at 57.5 µM. 360,000 tested, 4.7% active. AID 743279. THP-1 LPS/ATP IL-1B secretion, AlphaLISA, 16 h; hits give low values; in the data active means activity change below about -50%; inconclusive means mostly about -30% to -49%
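Secreted IL-1B measured by AlphaLISA bead assay after 16 h compound exposure of THP-1 cells; compounds (final up to 57.5 uM) added 1 h before LPS (250 ng/mL) and ATP (1.25 mM) stimulation; lower signal means less secretion.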
RORg inh = blocks mouse ROR gamma transcriptional activity; P51450; Drosophila S2 Gal4-RORgamma UAS-luciferase reporter, 20 h; Potency, µM (series often up to 53.6 µM), most hits filed as inhibitors; 310,000 tested, 5.4% active; further: nearly all actives have a fitted effect of over 60% in size
Target sequence (P51450 whole entry, looked up, the tested form may be a part): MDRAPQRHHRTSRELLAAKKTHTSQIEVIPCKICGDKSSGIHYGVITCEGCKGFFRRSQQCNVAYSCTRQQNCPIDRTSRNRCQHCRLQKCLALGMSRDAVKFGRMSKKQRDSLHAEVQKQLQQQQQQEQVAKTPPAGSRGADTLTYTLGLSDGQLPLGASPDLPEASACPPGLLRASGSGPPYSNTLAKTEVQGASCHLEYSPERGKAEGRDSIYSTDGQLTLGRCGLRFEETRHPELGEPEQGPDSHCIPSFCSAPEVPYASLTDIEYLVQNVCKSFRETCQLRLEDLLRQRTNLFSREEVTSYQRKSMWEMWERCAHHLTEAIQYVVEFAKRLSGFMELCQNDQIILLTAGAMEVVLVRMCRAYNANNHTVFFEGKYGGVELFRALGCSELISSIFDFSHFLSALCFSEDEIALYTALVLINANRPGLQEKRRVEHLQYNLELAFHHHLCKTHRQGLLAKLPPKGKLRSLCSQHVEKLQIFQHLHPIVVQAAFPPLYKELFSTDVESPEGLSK
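Drosophila S2 cells stably expressing Gal4-DBD/mouse RORγ fusion under metallothionein promoter plus UAS-luciferase; compound 1 h, then 700 uM CuSO4 induction for 20 h at ambient temperature; inhibition read as reduced luminescence.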
Large screens that a line does not name were inactive. Sampled rows, rich in hits. Any-hit rate of the full collection: about 21%. Unless noted, the call rests on the fitted dose curve; in most records, active means well fitted curve in the direction sought with a large enough effect; inconclusive means small, poorly fitted or top-dose-only effect, or another doubt; inactive means no such curve, though single readings can be large; an effect the other way counts as inactive or inconclusive.

Cc1cccc(C(=O)Nc2sc3c(c2C(=O)O)CCCC3)c1	DT40 TDP1 CPT 16.4µM, TDP1 cell noCPT inconclusive, ELG1 DNA repair inconclusive
CC(=O)N(/N=C/c1ccc(C)cc1)c1nc(CCl)cs1	DT40 TDP1 CPT 15µM, TDP1 cell noCPT inconclusive
Cc1ccc(S(=O)(=O)c2c(C)nn(C(C)(C)C)c2OC(=O)c2ccc(Br)o2)cc1	DT40 TDP1 CPT inconclusive, TDP1 cell noCPT inconclusive, Gal4-VP16 FLuc inconclusive, IL-1B inflam inh -72, RORg inh inconclusive
CC(C)C[C@@H](CC(=O)N[C@H](CC(=O)N[C@@H]1CCNC[C@H]1C(=O)N[C@H](CC(=O)N[C@@H](CCC(=O)O)CC(=O)O)Cc1c[nH]c2ccccc12)C(C)C)NC(=O)[C@@H]1CNCC[C@H]1N	none (no result: DT40 TDP1 CPT, TDP1 cell noCPT, ELG1 DNA repair, IL-1B inflam inh)
CC(C)CCNC(=O)c1ccc2c(c1)NC(=O)C(CS(=O)(=O)Cc1ccc(F)cc1)N2 (stereo unspecified)	DT40 TDP1 CPT 16µM, TDP1 cell noCPT 16µM (no result: Gal4-VP16 FLuc, ELG1 DNA repair, IL-1B inflam inh, RORg inh)
O=CN1c2ccccc2CSc2ccccc21	none (no result: Gal4-VP16 FLuc, ELG1 DNA repair, RORg inh)
Cn1ccc2c(-c3ccc4c(c3)OCCO4)cc3c(c21)C1CCC3C1 (stereo unspecified)	DT40 TDP1 CPT inconclusive, TDP1 cell noCPT inconclusive (no result: Gal4-VP16 FLuc, ELG1 DNA repair, RORg inh)
CSCC[C@H](NC(=O)[C@H](Cc1ccccc1)NC(=O)[C@H](Cc1cnc[nH]1)NC(=O)CNC(=O)[C@@H](NC(=O)[C@H](C)NC(=O)[C@H](Cc1c[nH]c2ccccc12)NC(=O)[C@H](CC(C)C)NC(=O)[C@H](CC(N)=O)NC(=O)CN)[C@@H](C)O)C(N)=O	none (no result: DT40 TDP1 CPT, TDP1 cell noCPT, ELG1 DNA repair, IL-1B inflam inh)
CCn1c(/N=C/c2ccc(OC)cc2O)nc2ccccc21	Gal4-VP16 FLuc inconclusive, RORg inh 20µM
COc1ccc(CCNC(=O)c2cc(Nc3cc(C)cc(C)c3)nc3ccccc23)cc1OC	DT40 TDP1 CPT 8.2µM, TDP1 cell noCPT 8.2µM (no result: Gal4-VP16 FLuc, ELG1 DNA repair, IL-1B inflam inh, RORg inh)
Clc1ccc(Cn2cnc3ccccc32)cc1	DT40 TDP1 CPT inconclusive, TDP1 cell noCPT inconclusive, Gal4-VP16 FLuc inconclusive, ELG1 DNA repair inconclusive, RORg inh inconclusive
O=C(CCN1C(=O)c2ccccc2S1(=O)=O)Nc1ccc(C(=O)O)cc1	ELG1 DNA repair inconclusive
COC(=O)c1ccc2c(=O)n(Cc3ccc4c(c3)OCO4)c(=S)[nH]c2c1	TDP1 cell noCPT inconclusive, Gal4-VP16 FLuc 3.55µM, RORg inh 2.51µM
CCOC(=O)C1=CCN(S(=O)(=O)c2cccc(Cl)c2)C1c1ccc(F)cc1 (stereo unspecified)	DT40 TDP1 CPT inconclusive, TDP1 cell noCPT inconclusive (no result: Gal4-VP16 FLuc, ELG1 DNA repair, RORg inh)
CCOc1cc(CNCc2ccccc2)ccc1OCc1ccc(Cl)cc1	DT40 TDP1 CPT 23µM, TDP1 cell noCPT 5.8µM, ELG1 DNA repair inconclusive, IL-1B inflam inh -94, RORg inh inconclusive
COc1cc(NC(=O)Cn2c(=O)cc(C)c3c(C)nn(-c4ccc(C)cc4)c32)cc(OC)c1	none (no result: Gal4-VP16 FLuc, ELG1 DNA repair, IL-1B inflam inh, RORg inh)
COc1ccc(NC(=O)c2ccc(NC(=O)c3cccs3)cc2)cc1	Gal4-VP16 FLuc inconclusive, ELG1 DNA repair inconclusive, RORg inh 7.1µM
CCOCCc1nn2c(=O)cc(COC(=O)CNC(=O)c3ccc(F)cc3)nc2s1	none (no result: Gal4-VP16 FLuc, ELG1 DNA repair, IL-1B inflam inh, RORg inh)
C[C@@H]([C@H](O)c1ccccc1)N(C)C(=S)Nc1ccccc1	none
CCc1n[nH]c(=S)n1/N=C/c1ccccc1OCc1ccc(Cl)cc1	ELG1 DNA repair inconclusive
CCOC(=O)c1c(NC(=O)CN2C(=O)NC(C)(c3ccc(OC(F)F)cc3)C2=O)sc(C)c1C (stereo unspecified)	DT40 TDP1 CPT 21µM, TDP1 cell noCPT 16µM, ELG1 DNA repair inconclusive, IL-1B inflam inh inconclusive
Nc1nc(-c2ccc(S(=O)(=O)N3CCCCC3)cc2)cs1	DT40 TDP1 CPT inconclusive, TDP1 cell noCPT inconclusive, ELG1 DNA repair inconclusive (no result: Gal4-VP16 FLuc, RORg inh)
O=C(CC1C(=O)NC2CCCCC2N1C(=O)c1ccc([N+](=O)[O-])cc1)Nc1ccccc1 (stereo unspecified)	DT40 TDP1 CPT inconclusive, TDP1 cell noCPT 16µM
CN(C(=O)c1ccc(NC(=O)Cc2ccc(NC(=O)C3CCCN(C(=O)CCc4ccccc4)C3)cc2)cc1)C1CCCC1 (stereo unspecified)	DT40 TDP1 CPT 23µM, TDP1 cell noCPT 21µM (no result: Gal4-VP16 FLuc, ELG1 DNA repair, RORg inh)
CCn1ncc(CN2CCC(n3nccc3NC(=O)c3ccccc3Cl)CC2)c1C	none (no result: Gal4-VP16 FLuc, ELG1 DNA repair, RORg inh)
COc1cccc(CCNc2ncnc3sc(C(=O)N4CCOCC4)c(C)c23)c1	none (no result: Gal4-VP16 FLuc, ELG1 DNA repair, IL-1B inflam inh, RORg inh)
CCOc1cccc(CNCCCSc2ncccn2)c1	DT40 TDP1 CPT 4.6µM, TDP1 cell noCPT 15µM
O=C(NCc1nnnn1-c1ccc(F)cc1)c1cc2ccccc2o1	IL-1B inflam inh inconclusive (no result: Gal4-VP16 FLuc, ELG1 DNA repair, RORg inh)
CC(=O)Nc1ccc(NC(=O)C2Cc3c(-c4ccc5c(c4)OCO5)ccnc3O2)cc1 (stereo unspecified)	none (no result: Gal4-VP16 FLuc, ELG1 DNA repair, RORg inh)
S=c1[nH]nc(Cc2ccc(Br)cc2)n1/N=C/c1ccc(Cl)cc1	DT40 TDP1 CPT inconclusive, TDP1 cell noCPT inconclusive, IL-1B inflam inh -62.6
S=C(Nc1ccccc1Cl)NC1CCCCCC1	DT40 TDP1 CPT inconclusive, TDP1 cell noCPT inconclusive, Gal4-VP16 FLuc 10µM, RORg inh 3.5µM
Cc1cc(N/N=C/c2ccc(O)cc2O)c2ccccc2n1	Gal4-VP16 FLuc inconclusive, RORg inh inconclusive
C=CCNC(=S)Nc1ccc(Br)cc1F	TDP1 cell noCPT inconclusive, Gal4-VP16 FLuc inconclusive, RORg inh 16µM
CCOC(=O)N1CCC2(CC1)NC(=O)c1ccccc1N2	TDP1 cell noCPT inconclusive (no result: Gal4-VP16 FLuc, ELG1 DNA repair, RORg inh)
CC(C(=O)NCc1ccc(Cl)cc1)n1ccc2cc(S(=O)(=O)N3CCCCCC3)ccc21 (stereo unspecified)	DT40 TDP1 CPT inconclusive, TDP1 cell noCPT 18µM (no result: Gal4-VP16 FLuc, ELG1 DNA repair, IL-1B inflam inh, RORg inh)
